Experiments:
Settings in all cases: concentration: 1 μM, replicates: in singlicate; n = 1
PRKX = system: PRKX
PRP4 = system: PRP4
PYK2 = system: T1, PYK2
T1 construct: gene PTK2B

QSK = system: QSK
RAF1 = system: RAF1
RET = system: RET
RIOK1 = system: RIOK1
RIOK2 = system: RIOK2
RIOK3 = system: RIOK3
RIPK1 = system: RIPK1
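Further: KINOMEscan kinase panel screen.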

SMILES: COC(=O)c1c(-c2ccccc2)c2cc(Br)ccc2c(=O)n1Cc1ccc(S(C)(=O)=O)cc1
- %Inh (PRKX): 28%
- %Inh (PRP4): 0%
- %Inh (PYK2): 6%
- %Inh (QSK): 0%
- %Inh (RAF1): 27%
- %Inh (RET): 16%
- %Inh (RIOK1): 0%
- %Inh (RIOK2): 19%
- %Inh (RIOK3): 0%
- %Inh (RIPK1): 0%

SMILES: COc1ccc(-n2cnc3c(N)ncnc32)cc1 [SKF-97236]
- %Inh (PRKX): 15%
- %Inh (PRP4): 0%
- %Inh (PYK2): 0%
- %Inh (QSK): 0%
- %Inh (RAF1): 0%
- %Inh (RET): 34%
- %Inh (RIOK1): 14%
- %Inh (RIOK2): 28%
- %Inh (RIOK3): 0%
- %Inh (RIPK1): 0%

SMILES: O=C(Nc1n[nH]c2cc(-c3ccccc3F)ccc12)C1CC1 [SB-733371]
- %Inh (PRKX): 0%
- %Inh (PRP4): 7%
- %Inh (PYK2): 15%
- %Inh (QSK): 6%
- %Inh (RAF1): 35%
- %Inh (RET): 0%
- %Inh (RIOK1): 50%
- %Inh (RIOK2): 0%
- %Inh (RIOK3): 63%
- %Inh (RIPK1): 78%

SMILES: O=c1cc(N2CCOCC2)nc2n(Cc3ccc(F)c(Cl)c3)ccn12 [GSK2297099]
- %Inh (PRKX): 20%
- %Inh (PRP4): 17%
- %Inh (PYK2): 0%
- %Inh (QSK): 2%
- %Inh (RAF1): 54%
- %Inh (RET): 0%
- %Inh (RIOK1): 5%
- %Inh (RIOK2): 18%
- %Inh (RIOK3): 14%
- %Inh (RIPK1): 1%
